Compounds with a hit are over-represented: about 21% of the library has one in this group of screens.
Shiga toxin inh: blocks Shiga toxin action in Vero cells; Vero cells, Shiga toxin protein synthesis inhibition reporter; inhibition, % at 38.7 µM; 290,000 tested, 9.2% active; in the data active = inhibition mostly above about 28%, no sharp cut-off; inactive = mostly below about 43%; note: 0% is about no effect
Pf growth 96h: inhibits malaria parasite growth, 96 h. Potency, µM (top dose mostly 28.7 µM), for the others: at the top dose activity change, negative = inhibition, hits mostly inhibitors. P. falciparum luciferase reporter growth, 96 h. 320,000 tested, 6.9% active; note: potency is the fitted concentration of half-maximal effect; % is set by controls: 0 for no effect and ±100 for the full control effect
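96 h incubation, 37 C, 5% CO2, of luciferase-reporter P. falciparum-infected RBCs (2% hematocrit, 0.05% parasitemia final) with test compounds; endpoint luminescence.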
SARS PLP yeast: SARS-CoV PLP inhibition in yeast. S. cerevisiae expressing SARS-CoV PLpro, growth rescue. Potency, µM (series often up to 32.9 µM), inactives show at the highest dose activity, positive = growth rescue, actives largely listed as activators. 330,000 tested, 0.19% active. AID 485353; calls by dose curve; note: potency is the fitted concentration of half-maximal effect; 0% is about no effect; nearly all actives have a fitted effect of over 55% in size
NS1 function inh: blocks influenza NS1 protein function; 270,000 tested, 0.4% active; Potency, µM (doses to about 46.1 µM), inactives show top-dose activity, positive = more growth; calls by dose curve; note: potency is the fitted concentration of half-maximal effect; actives are rising curves; nearly all actives have a fitted effect of over 50% in size
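Growth recovery, yeast-based: influenza A NS1 expressed in S. cerevisiae causes slow growth, and suppressors are detected by OD600. The parent strain without NS1 is used as positive control.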
Pf growth 48h: P. falciparum growth inhibition at 48 hours (one generation); P. falciparum luciferase growth in erythrocytes, 48 h; Potency, µM (highest dose often 28.7 µM), inactives show top-dose activity change, negative = inhibition, most hits filed as inhibitors; 310,000 tested, 5.9% active; note: potency is the fitted concentration of half-maximal effect; % is set by controls: 0 for no effect and ±100 for the full control effect
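Luciferase-expressing P. falciparum in infected erythrocytes (2% hematocrit, 0.1% parasitemia final) in RPMI 1640/0.5% Albumax were exposed to compound for 48 hours at 37 C, 5% CO2; growth read as luminescence.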
CHX counter: counter-screen for Shiga toxin inhibitors: cycloheximide protein synthesis inhibition; max response, %; cell reporter, cycloheximide protein synthesis inhibition counterscreen; 300,000 tested, 12% active; in the data active = max response mostly above about 13%, no sharp cut-off; inactive = mostly below about 14%; note: read at 38.3 µM for the half of the compounds with a filed dose; 0% is about no effect
An asterisk follows results filed as active; [ ] = remark or other dose. Unless noted, calls come from the whole dose curve; as a rule, active = well fitted inhibition curve with a large enough effect; inconclusive = small, poorly fitted or top-dose-only effect, or another doubt; inactive = no such curve, though single readings can be large or run the other way.

What do the screens show for `C/C(=N\NC(=O)c1ccccc1)c1ccc2c(c1)OCO2`?
Shiga toxin inh: 96*; Pf growth 96h: -17%; SARS PLP yeast: 2%; NS1 function inh: -9%; CHX counter: 51*

How did CCCn1c(SCC(=O)Nc2ccc(OC)cc2)nnc1-c1ccncc1 do in these assays?
Shiga toxin inh: -16; Pf growth 96h: 10%; SARS PLP yeast: 21%; NS1 function inh: 7%; CHX counter: 0

What do the screens show for `CC(C)(C)c1cnnn1-c1ccc(NC(=O)c2ccc3c(c2)OCO3)cc1`?
Shiga toxin inh: 28*; Pf growth 96h: -4%; SARS PLP yeast: -4%; NS1 function inh: -68%; Pf growth 48h: inconclusive; CHX counter: 13*

What do the screens show for `CN(C)c1ccc(Nc2nc(N)c3ccccc3n2)cc1`?
Pf growth 96h: 8.3µM*; SARS PLP yeast: -13%; NS1 function inh: -2%; Pf growth 48h: inconclusive; CHX counter: -1

How did CO/C1=C\C(C)=C\[C@@H](C)[C@@H](O)[C@@H](C)C/C(C)=C/C=C/[C@H](OC)[C@@H]([C@@H](C)[C@@H](O)[C@H](C)[C@@]2(O)C[C@@H](O)[C@H](C)C(C(C)C)O2)OC1=O (some centres not stated) do in these assays?
Shiga toxin inh: -1; CHX counter: 7

What do the screens show for `COc1ccc(S(=O)(=O)Nc2ccc(N3CCOCC3)nc2)cc1`?
Shiga toxin inh: -7; Pf growth 96h: 8%; SARS PLP yeast: 2%; Pf growth 48h: inconclusive; CHX counter: -5

How did O=c1c2cc(N3CCOCC3)ccc2[nH]c(=S)n1Cc1ccccn1 do in these assays?
Shiga toxin inh: active; Pf growth 96h: 58%; SARS PLP yeast: 10%; NS1 function inh: inconclusive; Pf growth 48h: 21%; CHX counter: 17*

How did CCC1CN(C(=O)N2CCC(C(=O)NCc3ccco3)CC2)c2ccccc2O1 (configuration not stated) do in these assays?
Shiga toxin inh: -7; Pf growth 96h: 12µM*; SARS PLP yeast: -1%; NS1 function inh: -1%; Pf growth 48h: -2%; CHX counter: -11

How did CCOC(=O)c1sc2ccccc2c1OC(=O)c1ccccc1OC do in these assays?
Shiga toxin inh: 14; Pf growth 96h: 30%; SARS PLP yeast: -6%; NS1 function inh: 11%; Pf growth 48h: 26%; CHX counter: -1

What do the screens show for `CCOC(=O)C1CCN(C(=O)/C=C/c2ccccc2OC)CC1`?
Shiga toxin inh: 3; Pf growth 96h: -14%; SARS PLP yeast: -2%; NS1 function inh: -13%; CHX counter: 6

Results for CCN(C(=O)CSc1nnc(-c2ccc(Cl)cc2)n1C)C1CCS(=O)(=O)C1 (configuration not stated) ?
Shiga toxin inh: -6; Pf growth 96h: -2%; SARS PLP yeast: 0%; Pf growth 48h: 6%; CHX counter: -3

What do the screens show for `COc1ccc(CC(=O)O/N=C(\N)Cc2cccc3ccccc23)cc1`?
Shiga toxin inh: -9; Pf growth 96h: 12µM*; SARS PLP yeast: -55%; NS1 function inh: -12%; Pf growth 48h: inconclusive; CHX counter: 5

How did CCOc1ccccc1CNC(=O)C1CCCN(c2nn3c(=O)cc(C)nc3s2)C1 (configuration not stated) do in these assays?
Shiga toxin inh: -7; Pf growth 96h: 15µM*; SARS PLP yeast: 0%; NS1 function inh: 8%; Pf growth 48h: inconclusive; CHX counter: -7

Results for CCOC(=O)C1=C(C)NC(=O)NC1c1ccc2c(c1)OCO2 (configuration not stated) ?
Shiga toxin inh: 9; Pf growth 96h: 7%; SARS PLP yeast: 16%; NS1 function inh: -1%; Pf growth 48h: -28%; CHX counter: 7

Results for COc1ccc(N(CC(=O)NCCSc2ccccn2)S(=O)(=O)c2ccccc2)cc1Cl ?
Shiga toxin inh: -38; Pf growth 96h: 38%; SARS PLP yeast: 1%; NS1 function inh: -14%; Pf growth 48h: -38%; CHX counter: 5

How did COc1ccc(NC(=O)CCc2c(C)nn(-c3ccc(N4CCOCC4)nn3)c2C)cc1 do in these assays?
Shiga toxin inh: 38; Pf growth 96h: inconclusive; SARS PLP yeast: 24%; NS1 function inh: 3%; Pf growth 48h: -4%; CHX counter: 20

Results for O=C(/C=C/c1ccc(O)c(O)c1)OCCc1ccccc1 ?
Shiga toxin inh: 80*; NS1 function inh: -38%; CHX counter: 64*

How did CCOC(=O)C1=C(C)N(C)C(C)=C(C(=O)OCC)C1c1ccncc1 do in these assays?
Shiga toxin inh: -8; Pf growth 96h: 17%; SARS PLP yeast: -1%; NS1 function inh: -14%; Pf growth 48h: inconclusive; CHX counter: -1

Results for CCOc1ccc(-c2c(=O)n(OCC)c3ccccc3[n+]2[O-])cc1 ?
Shiga toxin inh: 26; Pf growth 96h: 51%; SARS PLP yeast: -1%; NS1 function inh: -3%; CHX counter: 24*

Results for C/C(=N\OC(=O)c1ccccc1)c1cc(-c2ccc(Cl)cc2)no1 ?
Shiga toxin inh: 30; Pf growth 96h: 240%; SARS PLP yeast: 5%; NS1 function inh: 8%; Pf growth 48h: 148%; CHX counter: 0

What do the screens show for `COC(=O)c1ccccc1NC(=O)c1ccccc1OC`?
Shiga toxin inh: 34; Pf growth 96h: 6%; SARS PLP yeast: -3%; NS1 function inh: -82%; Pf growth 48h: 9%; CHX counter: -1

Results for Cc1nn(CC(=O)c2cccc(Cl)c2)c(C)c1[N+](=O)[O-] ?
Shiga toxin inh: 23; Pf growth 96h: -4%; SARS PLP yeast: 1%; Pf growth 48h: -17%; CHX counter: 24*

What do the screens show for `CC(C)CCN(C(=O)CNC(=O)c1ccco1)C(C(=O)NC1CCCCC1)c1cccnc1` (configuration not stated)?
Shiga toxin inh: -2; Pf growth 96h: inconclusive; SARS PLP yeast: 2%; NS1 function inh: -7%; Pf growth 48h: -5%; CHX counter: -3

How did Cc1cc(C(=O)COC(=O)CC2Sc3ccccc3NC2=O)c(C)n1-c1ccccc1 (configuration not stated) do in these assays?
Shiga toxin inh: 50*; Pf growth 96h: inconclusive; SARS PLP yeast: inconclusive; NS1 function inh: 17%; Pf growth 48h: 5%; CHX counter: 66*

What do the screens show for `COc1ccc(CC(=O)Nc2c(C(N)=O)oc3ccccc23)cc1OC`?
Shiga toxin inh: 14; Pf growth 96h: -1%; NS1 function inh: 0%; Pf growth 48h: -8%; CHX counter: -4

Results for CCCCN1C(=O)/C(=C2\SC(N3CCOCC3)=NC2=O)c2ccccc21 ?
Shiga toxin inh: 99*; Pf growth 96h: 67%; SARS PLP yeast: 0%; NS1 function inh: 20%; Pf growth 48h: 12%; CHX counter: 28*

Results for O=C(Cc1ccc(Br)cc1)NCc1ccccc1 ?
Shiga toxin inh: 22; Pf growth 96h: inconclusive; SARS PLP yeast: -1%; NS1 function inh: 13%; Pf growth 48h: 41%; CHX counter: 19*

Results for CCOC(=O)N1CCN(C(=O)CCS(=O)(=O)c2ccc3c(c2)CC(C)N3C(=O)CC)CC1 (configuration not stated) ?
Shiga toxin inh: 13; Pf growth 96h: 15µM*; SARS PLP yeast: 1%; NS1 function inh: 0%; Pf growth 48h: 1%; CHX counter: -3

High-throughput results: PubChem BioAssay, National Center for Advancing Translational Sciences (NCATS)
